# Measured values as given in the supplement of paper PMC10849652.
# The full data set covers some 8,800 targets. This sample favours those with a hit. About 0.5% of all pairs of compound and target were hits. A number with no mark means an inactive call.
# Assays:
# Experiment in all cases: log2 fold change, soluble protein after heating vs DMSO (PISA); higher = thermal stabilisation; K562 lysate, 10 uM; active = over 0.2 and 3.5 SD of the protein, either way, in both replicates (recomputed)
# vemurafenib = compound: CCCS(=O)(=O)Nc1ccc(F)c(C(=O)c2c[nH]c3ncc(-c4ccc(Cl)cc4)cc23)c1F [vemurafenib]
# In short: (§1)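 Soluble protein was defined as the supernatant remaining after 21,000xg for 90 min, following pooling of heated aliquots and adjustment to 0.5% NP-40 at 4°C. Before that, crude K562 extract at 1 mg/mL protein in PBS pH 7.4 with 1 mM MgCl2 was treated with 10 μM compound for 30 min and heated for 3 min across 48°C-58°C. Quantification used TMTpro 16plex LC-MS/MS with channel sums equalised, and values are log-two fold changes in thermal stability relative to solvent controls from duplicates.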
# [1] = compound: CCCS(=O)(=O)Nc1ccc(F)c(C(=O)c2c[nH]c3ncc(Cl)cc23)c1F
# In short: as §1
# [2] = compound: CC[C@@H]1C(=O)N(C)c2cnc(Nc3ccc(C(=O)NC4CCN(C)CC4)cc3OC)nc2N1C1CCCC1
# In short: as §1
# volasertib = compound: CC[C@@H]1C(=O)N(C)c2cnc(Nc3ccc(C(=O)N[C@H]4CC[C@H](N5CCN(CC6CC6)CC5)CC4)cc3OC)nc2N1C(C)C [volasertib]
# In short: as §1
# [3] = compound: CCn1c(C(=O)N(C2CC2)C2CC2)cc2c3c(ncn3C)c(Nc3cc(C)n(C)n3)nc21
# In short: as §1
# sotrastaurin = compound: CN1CCN(c2nc(C3=C(c4c[nH]c5ccccc45)C(=O)NC3=O)c3ccccc3n2)CC1 [sotrastaurin]
# In short: as §1
# Tubastatin A = compound: CN1CCc2c(c3ccccc3n2Cc2ccc(C(=O)NO)cc2)C1 [Tubastatin A]
# In short: as §1
# [4] = compound: CNC(=O)C1=CC=CC=C1NC2=NC(=NC=C2Cl)NC3=C(C=C(C=C3)N4CCOCC4)OC
# In short: as §1
# defactinib = compound: CNC(=O)c1ccc(Nc2ncc(C(F)(F)F)c(NCc3nccnc3N(C)S(C)(=O)=O)n2)cc1 [defactinib]
# In short: as §1
# encorafenib = compound: COC(=O)N[C@@H](C)CNc1nccc(-c2cn(C(C)C)nc2-c2cc(Cl)cc(NS(C)(=O)=O)c2F)n1 [encorafenib]
# In short: as §1
# [5] = compound: COC(=O)[C@H](CCSC)NC(=O)C1=C(C=C(C=C1)NC[C@H](CS)N)C2=CC=CC=C2
# In short: as §1
# alisertib = compound: COc1cc(Nc2ncc3c(n2)-c2ccc(Cl)cc2C(c2c(F)cccc2OC)=NC3)ccc1C(=O)O [alisertib]
# In short: as §1
# [6] = compound: COc1cc2nc(-c3cc(F)ccc3O)nc(N[C@@H]3CNC[C@H]3C(C)(C)O)c2cc1OC
# In short: as §1
# gefitinib = compound: COc1cc2ncnc(Nc3ccc(F)c(Cl)c3)c2cc1OCCCN1CCOCC1 [gefitinib]
# In short: as §1
# [7] = compound: CCn1cc(-c2ccnc3[nH]c(-c4cccc(CN(C)C)c4)cc23)c(-c2ccc(NC(=O)N(C)C)cc2)n1
# In short: as §1
# [8] = compound: CN1CCC(CNc2ccc3ncc(-c4cccc(OC(F)(F)F)c4)n3n2)CC1
# In short: as §1
# saracatinib = compound: CN1CCN(CCOc2cc(OC3CCOCC3)c3c(Nc4c(Cl)ccc5c4OCO5)ncnc3c2)CC1 [saracatinib]
# In short: as §1
# alvocidib = compound: CN1CC[C@H](c2c(O)cc(O)c3c(=O)cc(-c4ccccc4Cl)oc23)[C@H](O)C1 [alvocidib]
# In short: as §1
# [9] = compound: CNc1nc(-c2ccc3c(N)n[nH]c3c2)cc(N2C[C@@H](C(=O)NC3CCCCC3)CC[C@H]2C)n1
# In short: as §1
# barasertib = compound: CCN(CCCOc1ccc2c(Nc3cc(CC(=O)Nc4cccc(F)c4)[nH]n3)ncnc2c1)CCOP(=O)(O)O [barasertib]
# In short: as §1
# Chain of UniProt Q9Y5Z9 (Q9Y5Z9 whole entry, looked up): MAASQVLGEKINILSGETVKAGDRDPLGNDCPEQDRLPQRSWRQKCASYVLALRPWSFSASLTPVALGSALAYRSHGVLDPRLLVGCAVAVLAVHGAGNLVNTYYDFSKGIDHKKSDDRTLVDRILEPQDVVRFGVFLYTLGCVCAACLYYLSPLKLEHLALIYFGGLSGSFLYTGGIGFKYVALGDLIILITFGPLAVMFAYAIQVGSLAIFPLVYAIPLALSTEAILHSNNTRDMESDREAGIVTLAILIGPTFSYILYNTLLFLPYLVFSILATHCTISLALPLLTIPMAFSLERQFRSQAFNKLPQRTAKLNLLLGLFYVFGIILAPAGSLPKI
# Chain of UniProt Q9NRX6 (Q9NRX6 whole entry, looked up): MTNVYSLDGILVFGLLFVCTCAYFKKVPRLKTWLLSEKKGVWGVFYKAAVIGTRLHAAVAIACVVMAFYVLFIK
# Chain of UniProt O60637 (O60637 whole entry, looked up): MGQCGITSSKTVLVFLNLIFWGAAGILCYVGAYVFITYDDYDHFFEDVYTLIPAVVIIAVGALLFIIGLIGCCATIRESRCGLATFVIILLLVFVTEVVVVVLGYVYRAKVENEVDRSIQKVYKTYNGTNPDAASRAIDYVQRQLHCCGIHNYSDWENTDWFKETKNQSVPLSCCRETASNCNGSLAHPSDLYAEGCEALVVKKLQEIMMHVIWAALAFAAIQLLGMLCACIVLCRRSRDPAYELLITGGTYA
# Chain of UniProt Q96LJ8 (Q96LJ8 whole entry, looked up): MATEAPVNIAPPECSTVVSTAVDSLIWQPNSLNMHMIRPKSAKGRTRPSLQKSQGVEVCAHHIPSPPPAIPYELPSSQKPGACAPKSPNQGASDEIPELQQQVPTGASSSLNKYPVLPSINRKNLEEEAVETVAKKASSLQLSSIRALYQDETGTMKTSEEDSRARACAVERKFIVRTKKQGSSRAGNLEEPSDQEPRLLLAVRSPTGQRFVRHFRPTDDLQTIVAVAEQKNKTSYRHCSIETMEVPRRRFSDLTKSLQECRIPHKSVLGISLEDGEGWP
# Chain of UniProt Q96BZ9 (Q96BZ9 whole entry, looked up): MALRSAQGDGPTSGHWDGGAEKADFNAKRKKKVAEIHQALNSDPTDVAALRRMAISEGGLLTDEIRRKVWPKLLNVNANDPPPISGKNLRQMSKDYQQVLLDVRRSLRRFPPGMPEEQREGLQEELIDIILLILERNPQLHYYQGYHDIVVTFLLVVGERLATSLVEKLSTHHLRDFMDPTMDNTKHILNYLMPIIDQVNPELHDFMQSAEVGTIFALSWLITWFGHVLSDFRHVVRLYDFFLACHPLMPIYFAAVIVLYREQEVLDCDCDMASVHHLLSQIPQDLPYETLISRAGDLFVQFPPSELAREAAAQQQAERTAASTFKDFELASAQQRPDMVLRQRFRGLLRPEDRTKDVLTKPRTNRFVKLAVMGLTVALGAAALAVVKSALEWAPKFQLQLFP
# Chain of UniProt P10646 (P10646 whole entry, looked up): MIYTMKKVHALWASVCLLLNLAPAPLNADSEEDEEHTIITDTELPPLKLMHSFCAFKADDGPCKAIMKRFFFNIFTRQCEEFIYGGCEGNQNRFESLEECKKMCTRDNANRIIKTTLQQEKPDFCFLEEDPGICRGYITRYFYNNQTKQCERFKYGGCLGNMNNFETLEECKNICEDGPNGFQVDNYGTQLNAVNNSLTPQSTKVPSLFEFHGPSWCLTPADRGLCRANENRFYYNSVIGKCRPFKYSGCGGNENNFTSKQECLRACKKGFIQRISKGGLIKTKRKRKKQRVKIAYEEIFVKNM
# Chain of UniProt Q53S58 (Q53S58 whole entry, looked up): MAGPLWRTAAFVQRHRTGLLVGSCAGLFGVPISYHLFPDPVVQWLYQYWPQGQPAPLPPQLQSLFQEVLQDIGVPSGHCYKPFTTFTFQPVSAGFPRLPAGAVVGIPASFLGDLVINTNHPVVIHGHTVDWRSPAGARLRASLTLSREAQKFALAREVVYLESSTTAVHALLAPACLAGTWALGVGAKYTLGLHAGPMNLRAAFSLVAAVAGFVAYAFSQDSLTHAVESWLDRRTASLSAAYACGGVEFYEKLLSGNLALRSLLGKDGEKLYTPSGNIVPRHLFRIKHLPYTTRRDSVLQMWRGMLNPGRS
# Chain of UniProt Q9H3M7 (Q9H3M7 whole entry, looked up): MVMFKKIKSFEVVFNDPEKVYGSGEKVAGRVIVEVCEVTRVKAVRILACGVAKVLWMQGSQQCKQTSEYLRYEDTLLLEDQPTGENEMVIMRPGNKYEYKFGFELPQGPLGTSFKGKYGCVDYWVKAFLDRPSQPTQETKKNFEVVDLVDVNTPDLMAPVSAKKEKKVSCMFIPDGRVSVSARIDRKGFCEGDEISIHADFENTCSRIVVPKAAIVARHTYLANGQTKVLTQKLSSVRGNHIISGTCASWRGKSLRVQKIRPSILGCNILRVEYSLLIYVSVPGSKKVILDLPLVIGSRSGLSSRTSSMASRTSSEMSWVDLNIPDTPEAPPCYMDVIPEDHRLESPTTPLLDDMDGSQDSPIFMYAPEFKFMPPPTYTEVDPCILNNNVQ
# Chain of UniProt Q9H5L6 (Q9H5L6 whole entry, looked up): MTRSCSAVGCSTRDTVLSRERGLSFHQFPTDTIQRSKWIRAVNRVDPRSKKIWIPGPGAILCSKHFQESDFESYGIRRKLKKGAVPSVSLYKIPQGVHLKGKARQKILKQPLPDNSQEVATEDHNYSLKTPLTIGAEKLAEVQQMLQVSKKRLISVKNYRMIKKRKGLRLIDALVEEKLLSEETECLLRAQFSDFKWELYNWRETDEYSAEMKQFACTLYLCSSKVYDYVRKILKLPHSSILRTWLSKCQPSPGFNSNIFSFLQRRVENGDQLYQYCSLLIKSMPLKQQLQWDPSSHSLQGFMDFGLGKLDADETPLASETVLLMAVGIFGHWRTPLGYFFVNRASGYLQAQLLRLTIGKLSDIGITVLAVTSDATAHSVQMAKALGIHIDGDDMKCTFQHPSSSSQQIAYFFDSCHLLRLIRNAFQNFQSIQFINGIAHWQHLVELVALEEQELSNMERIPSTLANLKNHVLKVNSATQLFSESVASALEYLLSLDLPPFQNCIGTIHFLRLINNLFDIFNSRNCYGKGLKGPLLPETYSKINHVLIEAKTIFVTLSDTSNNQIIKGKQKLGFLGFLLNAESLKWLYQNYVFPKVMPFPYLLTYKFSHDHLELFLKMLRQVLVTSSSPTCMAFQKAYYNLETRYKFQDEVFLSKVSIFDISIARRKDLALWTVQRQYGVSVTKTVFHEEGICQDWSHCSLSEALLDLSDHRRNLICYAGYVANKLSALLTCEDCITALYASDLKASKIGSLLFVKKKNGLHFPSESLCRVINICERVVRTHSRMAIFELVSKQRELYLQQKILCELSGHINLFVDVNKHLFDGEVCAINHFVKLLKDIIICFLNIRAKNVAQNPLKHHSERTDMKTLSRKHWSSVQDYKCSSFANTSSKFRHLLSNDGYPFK
# Chain of UniProt O95271 (O95271 whole entry, looked up): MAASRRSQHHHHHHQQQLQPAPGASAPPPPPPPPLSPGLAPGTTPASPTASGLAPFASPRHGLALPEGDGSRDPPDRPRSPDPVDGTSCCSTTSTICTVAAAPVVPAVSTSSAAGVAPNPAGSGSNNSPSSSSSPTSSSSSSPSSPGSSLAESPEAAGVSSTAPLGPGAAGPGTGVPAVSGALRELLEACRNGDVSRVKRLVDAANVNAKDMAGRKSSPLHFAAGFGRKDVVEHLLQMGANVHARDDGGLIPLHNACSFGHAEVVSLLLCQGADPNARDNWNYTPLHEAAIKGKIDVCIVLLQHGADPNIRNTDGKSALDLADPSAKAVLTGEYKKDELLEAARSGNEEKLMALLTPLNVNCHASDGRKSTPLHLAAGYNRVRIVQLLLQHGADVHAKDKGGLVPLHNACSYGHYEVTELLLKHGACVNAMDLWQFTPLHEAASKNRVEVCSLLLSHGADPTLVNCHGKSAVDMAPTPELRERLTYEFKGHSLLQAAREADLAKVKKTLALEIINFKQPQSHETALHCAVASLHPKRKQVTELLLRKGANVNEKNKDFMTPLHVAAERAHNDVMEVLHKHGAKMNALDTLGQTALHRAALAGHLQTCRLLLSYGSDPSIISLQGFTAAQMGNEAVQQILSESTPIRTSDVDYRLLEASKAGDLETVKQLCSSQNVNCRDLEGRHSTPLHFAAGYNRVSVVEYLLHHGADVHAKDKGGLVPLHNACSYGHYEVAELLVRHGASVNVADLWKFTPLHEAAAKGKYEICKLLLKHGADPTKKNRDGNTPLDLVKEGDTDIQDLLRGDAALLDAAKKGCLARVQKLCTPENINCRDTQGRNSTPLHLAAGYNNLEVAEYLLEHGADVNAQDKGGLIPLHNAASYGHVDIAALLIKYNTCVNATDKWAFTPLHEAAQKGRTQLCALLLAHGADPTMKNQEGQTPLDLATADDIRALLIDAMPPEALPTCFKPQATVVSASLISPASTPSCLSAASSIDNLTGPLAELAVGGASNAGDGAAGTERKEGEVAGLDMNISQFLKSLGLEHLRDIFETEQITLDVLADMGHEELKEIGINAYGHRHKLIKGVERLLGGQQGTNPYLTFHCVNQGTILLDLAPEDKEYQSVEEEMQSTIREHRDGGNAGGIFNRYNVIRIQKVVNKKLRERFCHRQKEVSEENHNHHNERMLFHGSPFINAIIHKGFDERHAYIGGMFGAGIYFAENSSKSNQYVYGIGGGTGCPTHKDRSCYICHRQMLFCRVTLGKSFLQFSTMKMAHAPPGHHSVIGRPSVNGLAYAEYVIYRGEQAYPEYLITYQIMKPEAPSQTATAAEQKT
# Chain of UniProt Q9BZL1 (Q9BZL1 whole entry, looked up): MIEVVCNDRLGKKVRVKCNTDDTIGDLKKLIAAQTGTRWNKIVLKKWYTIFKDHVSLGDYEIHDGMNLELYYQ
Target,log2 fold change (vemurafenib),log2 fold change [1],log2 fold change [2],log2 fold change (volasertib),log2 fold change [3],log2 fold change (sotrastaurin),log2 fold change (Tubastatin A),log2 fold change [4],log2 fold change (defactinib),log2 fold change (encorafenib),log2 fold change [5],log2 fold change (alisertib),log2 fold change [6],log2 fold change (gefitinib),log2 fold change [7],log2 fold change [8],log2 fold change (saracatinib),log2 fold change (alvocidib),log2 fold change [9],log2 fold change (barasertib)
TMC1 (UniProt Q8TDI8),0.089,-0.02,-0.164,-0.021,-0.059,0.141,-0.088,-0.028,-0.002,0.03,0.054,0.216,0.021,0.215,–,–,–,–,–,–
UBIAD1 (UniProt Q9Y5Z9),-0.004,0.043,0.005,0.046,-0.083,-0.079,0.025,0.008,0.031,0.067,-0.102,0.112,-0.061,-0.048,0.045,-0.335,-0.036,-0.016,0.157,–
TFPI (UniProt P10646),-0.079,0.005,-0.019,0.016,0.093,0.167,-0.012,0.036,0.056,0.072,-0.017,-0.003,-0.128,0.061,0.689 (active),-0.321,–,0.245,–,0.015
TSPAN3 (UniProt O60637),-0.075,-0.052,0.01,0.073,-0.222,–,-0.081,0.027,0.096,-0.015,0.026,-0.231,0.042,0.049,0.663 (active),-0.3,-0.038,0.193,0.091,–
TEC (UniProt P42680),-0.081,-0.119,-0.054,0.14,–,–,–,–,0.07,-0.044,-0.036,-0.086,-0.028,-0.027,–,–,–,–,–,–
TMEM167B (UniProt Q9NRX6),0.058,-0.057,0.053,0.038,-0.028,0.056,-0.028,0.06,0.015,0.026,-0.022,0.012,0.032,0.032,-0.472 (active),0.086,–,-0.167,–,-0.009
UBXN10 (UniProt Q96LJ8),0.008,-0.089,0.095,0.074,0.01,-0.012,-0.02,0.051,0.026,0.045,-0.116,–,-0.006,–,-0.082,0.021,-0.016,-0.036,0.019,-0.133
TUBAL3 (UniProt A6NHL2),0.084,-0.024,-0.122,0.041,-0.196,–,0.109,-0.179,-0.093,0.03,0.032,0.135,0.088,-0.057,-0.413,0.284,0.001,-0.276,0.039,-0.011
TFAP4 (UniProt Q01664),0.105,0.021,0.131,-0.112,0.129,0.007,0.135,0.133,-0.066,0.156,-0.108,-0.106,-0.097,-0.096,0.597,-0.189,–,-0.037,–,0.072
TUBB6 (UniProt K7ES63),0.072,-0.027,-0.096,-0.064,0.018,0.036,-0.021,0.111,-0.018,0.024,0.125,0.055,-0.051,0.165,-0.06,0.23,–,-0.11,–,-0.012
UCHL5 (UniProt Q5LJA9),-0.021,-0.061,-0.103,0.03,-0.108,0.007,-0.153,0.005,0.015,0.007,0.091,–,-0.011,–,0.019,0,0.023,0.049,-0.156,-0.01
TXNIP (UniProt Q9H3M7),0.008,–,-0.006,–,0.016,0.016,-0.021,0.037,0.042,0.011,0.067,-0.015,–,-0.004,0.209,-0.11,-0.07,0.017,0.046,-0.005
TUBGCP5 (UniProt Q96RT8),-0.023,-0.351,-0.204,0,0.004,0.033,-0.128,–,-0.159,0.179,0.145,-0.023,0.025,-0.007,-0.06,0.088,-0.075,-0.069,-0.055,-0.057
UBL5 (UniProt Q9BZL1),0.014,–,-0.015,–,-0.028,-0.186,0.023,-0.048,0.041,-0.012,-0.06,0.039,–,-0.141,-0.126,0.097,-0.007,-0.117,-0.045,0.036
TBC1D20 isoform 3 (UniProt Q96BZ9),-0.088,-0.069,0.043,0.008,0.059,-0.096,-0.131,-0.017,0.166,0.037,-0.047,–,-0.021,–,0.046,-0.033,-0.038,-0.011,0.109,0.438 (active)
TNKS (UniProt O95271),-0.035,0.124,0.055,-0.11,0.027,0.021,-0.087,0.04,-0.013,-0.078,0.022,-0.002,-0.072,-0.069,0.207,-0.092,-0.007,-0.223,-0.031,–
TMEM177 (UniProt Q53S58),-0.057,0.011,-0.005,-0.076,0.078,-0.017,0.05,0.075,-0.009,0.019,0.153,–,0.002,–,0.056,-0.161,–,0.042,–,0.063
THAP9 (UniProt Q9H5L6),0.199,0.07,0.309,0.088,-0.401,0.076,0.053,–,-0.067,-0.009,0.085,–,0.179,–,-0.66 (active),0.151,0,-0.249,0.476,0.117
